Screening data: PubChem, The Scripps Research Institute Molecular Screening Center
DAX1 inh-1: DAX1 (NR0B1) inhibitors, primary screen, cell-based, HEK293, Gal4-DAX1, luciferase luminescence; Nuclear receptor subfamily 0 group B member 1 (Homo sapiens), P51843; HEK293 Gal4-DAX1 luciferase reporter; inhibition, % at 6.75 µM; 340,000 tested, 0.99% active; AID 504766, 2011;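 active = inhibition above the mean over all tested compounds plus 3 SD, cut at about 4.2% in these data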;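 also: 0% = DAX1-transfected cells with DMSO and 100% = empty-vector control cells with DMSO; inhibition shows as a rise in luminescence from relieved DAX1 repression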
Target sequence (P51843 207-470 limits assumed): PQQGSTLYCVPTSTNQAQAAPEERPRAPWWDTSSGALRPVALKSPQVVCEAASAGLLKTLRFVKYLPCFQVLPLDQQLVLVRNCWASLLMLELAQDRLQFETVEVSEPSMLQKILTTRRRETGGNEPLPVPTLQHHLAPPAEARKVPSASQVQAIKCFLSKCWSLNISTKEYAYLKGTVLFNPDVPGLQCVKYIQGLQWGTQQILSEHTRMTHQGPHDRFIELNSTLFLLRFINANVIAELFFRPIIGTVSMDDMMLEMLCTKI
hgDAF12 agonist: H. glycines DAF-12 receptor agonists, primary screen, cell-based, luminescence, HEK293, GAL4 fusion, UAS-luciferase. HEK293 GAL4-hgDAF12 UAS-luciferase reporter, agonist luminescence; normalized to butyrate control. activation, % at 6.8 µM. 370,000 tested, 1.8% active. AID 687014, 2013;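 active = activation above a cutoff set at the mean of all screened compounds plus 3 SD, cut at about 10% in these data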;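 also: 0% = DMSO wells and 100% = sodium butyrate wells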
ssDAF12 agonist: S. stercoralis DAF-12 nuclear receptor activators, primary screen, cell-based, luminescence, HEK293, GRIP1 co-expression, lit1-tk-luc; Nuclear hormone receptor DAF-12 (Strongyloides stercoralis); activation, % at 6.8 µM; HEK293 ssDAF-12/GRIP1 lit1-tk-luc reporter; % of 3 µM dafachronic acid response; 370,000 tested, 1% active;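 active = activation above the mean over all tested compounds plus 3 SD, cut at about 0.9% in these data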;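 also: 0% = DMSO-only wells and 100% = 3 µM delta7-dafachronic acid wells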
DAX1 inh-2: DAX1 (NR0B1) inhibitors on StAR promoter, primary screen, cell-based, luminescence, SF-1 (NR5A1), full-length DAX-1 | HEK293T StAR-luciferase reporter, SF-1/DAX-1 repression relief | 370,000 tested, 1.1% active | inhibition, % at 6.8 µM;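 active = inhibition above the mean over all tested compounds plus 3 SD, cut at about 3.6% in these data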;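 also: 0% = DAX-1 cells with DMSO and 100% = cells lacking DAX-1 with DMSO; higher inhibition means more luminescence from relief of DAX-1 repression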
hcDAF12 agonist: H. contortus DAF-12 nuclear receptor activators, primary screen, cell-based, luminescence, HEK293, lit1-tk-luc reporter; HEK293 hcDAF-12 lit1-tk-luc reporter; 0% DMSO, 100% Δ7-dafachronic acid; 370,000 tested, 1.4% active; AID 652067, 2013; activation, % at 6.8 µM;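 active = activation above the mean of all tested compounds plus 3 SD, cut at about 5.5% in these data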;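 also: 100% = response to 3 µM Δ7-dafachronic acid high control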
hgDAF12 ag: H. glycines DAF-12 receptor agonists, confirmation, cell-based, luminescence, HEK293, GAL4-LBD fusion. HEK293 GAL4-hgDAF12 luciferase reporter, agonist mode; percent of butyrate response. activation, % at 6.8 µM. 3,300 tested, 80% active. shares compounds with hgDAF12 agonist;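 active = mean activation over triplicate wells above the hit cutoff derived from the earlier primary screen, cut at about 11% in these data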;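 also: 0% = DMSO low control and 100% = 2 mM sodium butyrate high control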
LXRb DAF12 ctr: LXR agonists, Gal4 luciferase reporter, confirmation, counter-screen for hgDAF-12 agonist project, cell-based, luminescence, HEK293, H. glycines campaign | shares compounds with hgDAF12 agonist | 24 h | activation, % at 6.8 µM | 3,300 tested, under 10 active | AID 743051, 2013;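 active = mean activation of the triplicate above a set limit carried over from the primary screen, none filed active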
An asterisk follows results filed as active; . = no result given. An excerpt weighted towards active compounds, which were near 4.1% of everything screened.

SMILES	DAX1 inh-1	hgDAF12 agonist	ssDAF12 agonist	DAX1 inh-2	hcDAF12 agonist	hgDAF12 ag	LXRb DAF12 ctr
Cc1cc(OCC(=O)NC(C)C)ccc1Cl	0	-2	-1	1	-2	.	.
CC(C)CSc1nnc2c(n1)[nH]c1ccccc12	2	14*	1.2*	4.0*	6.4*	12*	1
COc1ccc(C(=O)Nc2ccc([N+](=O)[O-])cn2)c(OC)c1	4	19*	0	3	4	20*	1
CCC(C)c1ccc(OCc2ccc(C(=O)OC)o2)cc1 (stereo not given)	4	15*	1.0*	3	4	18*	1
O=C(c1ccc(Cl)c(Cl)c1)c1cnc(Nc2ccccc2)s1	-1	2	-1	-1	0	.	.
CCC(=O)Nc1ccc(Cl)cc1C(=O)c1ccc[nH]1	.	5	-1	.	3	.	.
Cc1cccc(NC(=O)c2sc3nc(N)c(C#N)cc3c2N)c1	0	21*	0	3	0	9	1
COc1ccc(N2CCN(CCNC(=O)c3ccc4c(c3)[nH]c(=S)n3c5ccccc5nc43)CC2)cc1	1	0	-2	1	-1	.	.
Cc1cccc2sc(N3CCN(C(=O)C4COc5ccccc5O4)CC3)nc12 (stereo not given)	-1	0	-1	1	-1	.	.
COC(=O)[C@]12C[C@H](CC(=O)N3CCN(C(=O)c4ccco4)CC3)C(=O)N(Cc3ccc(Cl)cc3Cl)C1=C[C@H](C1CCCC1)O[C@@H]2C	.	-2	-1	1	-1	.	.
CC(C)(C)N1C(=O)[C@H]2[C@@H](c3ccc(Br)cc3)N3C(=O)N(c4cccc(Cl)c4)C(=O)[C@@]3(Cc3ccccc3)[C@H]2C1=O	0	0	-1	0	-1	.	.
c1cn2cc(-c3ccc4c(c3)OCO4)nc2s1	0	16*	1.6*	4.3*	6.5*	16*	1
C/C(CC(=O)Nc1cccc(Cl)c1Cl)=N\NC(=O)c1ccccc1N	4.2*	14*	0	2	5	3	0
Cc1csc(NC(=O)c2cc3c(s2)CCCCC3)n1	-4	-2	-1	-1	3	.	.
CSc1nc(-c2ccc(N(C)C)cc2)c(C#N)c(=O)n1C	1	14*	0	2	2	6	0
COc1ccccc1N(C)S(=O)(=O)c1ccc(C)c(C(=O)NCc2ccccn2)c1	-2	0	-1	-1	0	.	.
O=c1[nH]c2ccccc2nc1-c1ccccc1	0	16*	0	1	0	7	0
COc1ccc(C(=S)Nc2ccc(N(C)C)cc2)cc1	1	15*	1	4.0*	6	15*	1
Cc1cccc(/C=C/c2nc3ccccc3c(=O)[nH]2)c1	0	18*	0	3.7*	4	21*	1
COc1ccc2cc(-c3ccccc3)c(=O)oc2c1	2	14*	1	2	3	16*	1
Cc1ccc2nc(-c3ccc(N4C(=N)SC5CS(=O)(=O)CC54)cc3)sc2c1 (stereo not given)	1	14*	0	1	2	13*	0
O=C(O)Cc1ccc2c(c1)Cc1cccnc1O2	3	1	-1	-1	0	.	.
CSc1ccccc1OCc1cc(C(=O)N2CCN(C)C(c3ccccc3)C2)no1 (stereo not given)	1	4	-1	0	4	.	.
CN1CCCCC(NC(=O)C2CCCCC2)C1=O (stereo not given)	.	0	-1	1	0	.	.
COc1cc2cc(C(c3nnnn3C3CCCC3)N3CCc4ccccc43)c(=O)[nH]c2cc1OC (stereo not given)	0	.	.	.	.	.	.
SMILES	DAX1 inh-1	hgDAF12 agonist	ssDAF12 agonist	DAX1 inh-2	hcDAF12 agonist	hgDAF12 ag	LXRb DAF12 ctr
N#C[C@@H]1N[C@H](CO)[C@@H]1c1ccccc1	.	2	-2	0	-2	.	.
C/C(=N\Nc1ccc([N+](=O)[O-])cc1)c1ccco1	4.8*	15*	0	1	3	15*	1
COc1ccc(NC(=O)c2ccccc2NC(=O)C2CCCCC2C(=O)O)cc1 (stereo not given)	3	14*	0	2	5	3	0
COC(=O)[C@H](CO)N1C(=O)[C@@H]2[C@H](C1=O)C1C=C[C@H]2C1	0	2	-1	-1	0	.	.
COc1c(O)ccc(/C=N/NC(=O)c2ccc3c(c2)OCCO3)c1[N+](=O)[O-]	3	15*	0	2	2	9	0
O=S1(=O)c2ccc(N3CCN(Cc4ccccc4F)CC3)cc2Oc2ccccc2CN1Cc1cn(Cc2ccc(C(F)(F)F)cc2)nn1	.	1	-1	0	0	.	.
COc1ccc(C(=O)NCCSC2CCCCC2)cc1	0	16*	0	2	3	11*	0
CCOC(=O)CSc1nc2cc3c(cc2cc1C#N)OCCO3	12*	17*	0	3	4	12*	1
c1ccc(CN2CCN(c3cnc4ccccc4n3)CC2)cc1	2	5	-1	-1	2	.	.
C=CCOC(=O)N[C@@H](c1coc2ccccc2c1=O)[C@@H](C)/C=C/CC(=O)OC	.	1	-1	0	-1	.	.
COC(=O)[C@H]1C[C@@]2(N3CCCCC3)c3ccccc3N[C@H]2N1S(=O)(=O)c1ccc(C)cc1	.	-1	-1	-1	0	.	.
CCC(N=c1cc(-c2ccc(OC)cc2)oc2ccc(C)cc12)C(=O)O (stereo not given)	0	14*	0	3.9*	4	13*	0
C/C(=N\NC(=O)c1nnn(-c2nonc2N)c1CN(C)c1ccccc1)c1cccnc1	-1	13*	1	2	5	0	0
S=C(NCCc1cccc(Cl)c1)NC1CCCCC1	2	14*	0	3	4	11*	0
FC(F)(F)c1cccc(-c2cc3nc(NCCCn4ccnc4)ccn3n2)c1	.	1	0	-2	0	.	.
CC(=O)N1CCc2cc(NC(=O)C3(C)CCN3Cc3ccc(C(C)C)cc3)ccc21 (stereo not given)	.	-5	-2	-1	-2	.	.
Cc1ccc(/C=C2\SC(N3CCN(C(c4ccccc4)c4ccccc4)CC3)=NC2=O)o1	-2	-2	-1	0	0	.	.
C/C(=N\O)c1ccc(N2C(=O)C3CC=C(Cl)CC3C2=O)cc1 (stereo not given)	5.0*	14*	0	4	4	15*	1
CC(/C=C/c1ccccc1F)=N\NC(=O)c1ccccc1	3	14*	0	3	2	10	0
Cc1ccc(S(=O)(=O)N(C)[C@H]2C[C@H]3c4[nH]c5c(-c6ccccc6)cccc5c4CCN3C(=O)[C@H]2[C@H](C)O)cc1	.	5	-1	0	0	.	.
